Potency and affinity values are given separately. Unmarked numbers belong to inactive results.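 How the source made its calls: active means compounds lowering cell ATP signal whose fitted half-maximal concentration is at most twice the top tested dose; inconclusive means flat curve with 30 to 70% signal loss, or poor fit; inactive means the rest.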
Test: viability loss in HEK293T cells – cell-based, CellTiter-Glo luminescence, dry powder, set 6, cytotoxicity control, dose response (AID 651949)
Settings: CellTiter-Glo ATP luminescence, 48 h; series mostly up to 26 µM; activity change, negative = cytotoxicity: at the top concentration

| Compound | activity change, negative = cytotoxicity |
| --- | --- |
| Cc1cccc(CSc2nnc(-c3ccc(Cl)cc3)o2)n1 | -19.3% |
| N#Cc1cccc(-c2nnc(SCc3ccccc3)o2)c1 | -15.6% |
| Fc1cccc(CSc2nnc(-c3ccccc3)o2)c1 | 9.95% |
| c1ccc(CSc2nnc(-c3cnco3)o2)cc1 | -14.8% |
| Fc1ccc(Cn2cc(CSc3nnc(-c4ccc(F)cc4)o3)nn2)cc1 | -11.5% |
| [O-][n+]1ccccc1CSc1nnc(-c2ccccc2)o1 | -25.5% |
| FC(F)(F)Oc1ccc(CSc2nnc(-c3ccccc3)o2)cc1 | 14.6% |
| CCSc1nnc(-c2ccccc2)o1 | -17.3% |
| COc1ccc(-c2nnc(SCc3ccccn3)o2)cc1 | -30.6% |
| FC1(F)CN(CCSc2nnc(-c3ccccc3)o2)C1 | -10.1% |
| O=S(Cc1cn(-c2ccccc2)nn1)c1nnc(-c2ccc(Cl)cc2)o1 (centres undefined) | 10.6% [at 12 µM] |
| Brc1ccc(CSc2nnc(-c3ccccc3)o2)cc1 | -4.14% |
| CS(=O)(=O)c1ccccc1-c1nnc(SCc2ccccc2)o1 | -29.6% |
| Clc1ccc(CSc2nnc(-c3ccccc3)o2)cc1 | -5.48% |
| c1ccc(-c2nnc(SCc3ccncc3)o2)cc1 | 3.39% |
| FC(F)(F)c1ccc(-c2nnc(SCc3ccccc3)o2)cc1 | -8.43% |
| Fc1cccc(-c2nnc(SCc3ccccc3)o2)c1 | 5.2% |
| c1ccc(-c2nnc(SCCN3CCCC3)o2)cc1 | -11.4% |
| N#Cc1ccc(-c2nnc(SCc3ccccc3)o2)cc1 | -23% |
| CS(=O)(=O)c1ccccc1CSc1nnc(-c2ccccc2)o1 | 16.3% |

| Compound | activity change, negative = cytotoxicity |
| --- | --- |
| c1ccc(CSc2nnc(C3CCCCC3)o2)cc1 | -21.4% |
| c1ccc(-c2ccc(CSc3nnc(-c4ccccc4)o3)cc2)cc1 | -12.2% |
| N#Cc1ccccc1CSc1nnc(-c2ccccc2)o1 | -15.6% |
| c1ccc(-c2nnc(SCc3cccnc3)o2)cc1 | -16.5% |
| c1ccc(CSc2nnc(-c3cccs3)o2)cc1 | 12.7% |
| O=S(=O)(Cc1ccccc1)c1nnc(-c2ccccc2)o1 | -5.28% |
| O=C(Cc1ccccc1)c1nnc(-c2ccccc2)o1 | -21.1% |
| Fc1ccc(CSc2nnc(-c3ccc(Cl)cc3)o2)cc1 | 4.47% |
| c1ccc(CCc2nnc(-c3ccccc3)o2)cc1 | -22.1% |
| FC(F)(F)c1cccc(CSc2nnc(-c3ccccc3)o2)c1 | 1.3% |
| Fc1ccc(Cn2cc(CSc3nnc(C4CCCC4)o3)nn2)cc1 | 4.22% |
| Clc1ccccc1CSc1nnc(-c2ccccc2)o1 | -13.2% |
| c1ccc(CSc2ncc(-c3ccccc3)o2)cc1 | 8.63% |
| c1ccc(-n2cc(CSc3nnc(C4CCCC4)o3)nn2)cc1 | -8.38% |
| COc1ccccc1CSc1nnc(-c2ccccc2)o1 | -4.23% |
| Brc1cccc(-c2nnc(SCc3ccccn3)o2)c1 | -29.4% |
| c1ccc(-c2nnc(SCC3CC3)o2)cc1 | -28.5% |
| c1ccc(CSc2nnc(-c3cccnc3)o2)nc1 | 26.4% |
| c1ccc(COc2nnc(-c3ccccc3)o2)cc1 | 5.38% |

Source: PubChem BioAssay AID651949 (Broad Institute, 2012)
